We go through nine sequences from article PMC7862700, “An all-to-all approach to the identification of sequence-specific readers for epigenetic DNA modifications on cytosine”.

Holding throughout (experiment): DAPPL (digital affinity profiling via proximity ligation, sequencing); 10 mM Tris-HCl pH 7.5, 50 mM NaCl, 1 mM DTT, 4% glycerol, room temperature, 30 min; GST-TFs on glutathione beads, 16-mer random dsDNA library, 0.1% formaldehyde crosslink after washing; high values mean tight binding
Holding throughout (conditions): protein: recombinant; tags: N-terminal GST; dsDNA, one strand shown

For experiment [1], the target named is T1, ERF (Homo sapiens, UniProt P50548 1-548).
T1 sequence: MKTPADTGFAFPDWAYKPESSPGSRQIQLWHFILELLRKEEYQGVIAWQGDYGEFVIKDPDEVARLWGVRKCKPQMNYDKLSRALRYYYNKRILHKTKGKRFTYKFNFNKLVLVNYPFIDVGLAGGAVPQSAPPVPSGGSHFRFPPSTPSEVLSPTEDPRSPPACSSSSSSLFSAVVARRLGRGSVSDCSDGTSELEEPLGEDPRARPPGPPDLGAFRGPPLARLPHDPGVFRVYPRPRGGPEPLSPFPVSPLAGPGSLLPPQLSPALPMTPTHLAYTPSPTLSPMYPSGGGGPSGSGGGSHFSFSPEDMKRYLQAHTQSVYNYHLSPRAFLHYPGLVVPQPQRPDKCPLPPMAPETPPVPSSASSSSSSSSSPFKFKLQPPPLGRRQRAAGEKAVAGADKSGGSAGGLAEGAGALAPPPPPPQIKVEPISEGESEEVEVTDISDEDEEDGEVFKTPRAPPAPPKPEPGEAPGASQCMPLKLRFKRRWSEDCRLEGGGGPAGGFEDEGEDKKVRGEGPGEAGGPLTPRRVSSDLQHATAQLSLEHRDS
The procedure, abridged:
(§1)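 Beads coated with glutathione captured GST-fused human transcription factors that had been expressed in yeast, and the factors were then given DNA barcodes and pooled with a tag-only sample. The pools were incubated with 200 nmole of a random double-stranded 16-mer DNA library in Tris/NaCl/DTT/glycerol buffer for 30 min at room temperature, washed, crosslinked with 0.1% formaldehyde and proximity-ligated with BsaI/T4 ligase at 37 °C for 1 h. PCR amplification and Illumina NextSeq500 sequencing came last. Binding signal is each hexamer's read frequency for a factor divided by its frequency for the tag-only sample.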

Experiment [2] has as its target T2, ETV3L (Homo sapiens, UniProt Q6ZN32 1-361).
T2 sequence: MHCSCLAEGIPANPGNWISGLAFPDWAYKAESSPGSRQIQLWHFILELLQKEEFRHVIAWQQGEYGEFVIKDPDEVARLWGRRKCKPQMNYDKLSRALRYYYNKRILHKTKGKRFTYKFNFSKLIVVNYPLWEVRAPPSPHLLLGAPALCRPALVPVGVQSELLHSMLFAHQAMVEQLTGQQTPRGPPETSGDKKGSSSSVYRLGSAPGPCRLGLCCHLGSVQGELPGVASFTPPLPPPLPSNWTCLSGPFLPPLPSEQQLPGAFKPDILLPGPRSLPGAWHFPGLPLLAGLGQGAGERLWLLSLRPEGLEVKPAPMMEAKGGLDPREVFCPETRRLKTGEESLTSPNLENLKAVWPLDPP
Put shortly: as §1

In experiment [3] the target is T3, ETS2 (Homo sapiens, UniProt P15036 1-469).
T3 sequence: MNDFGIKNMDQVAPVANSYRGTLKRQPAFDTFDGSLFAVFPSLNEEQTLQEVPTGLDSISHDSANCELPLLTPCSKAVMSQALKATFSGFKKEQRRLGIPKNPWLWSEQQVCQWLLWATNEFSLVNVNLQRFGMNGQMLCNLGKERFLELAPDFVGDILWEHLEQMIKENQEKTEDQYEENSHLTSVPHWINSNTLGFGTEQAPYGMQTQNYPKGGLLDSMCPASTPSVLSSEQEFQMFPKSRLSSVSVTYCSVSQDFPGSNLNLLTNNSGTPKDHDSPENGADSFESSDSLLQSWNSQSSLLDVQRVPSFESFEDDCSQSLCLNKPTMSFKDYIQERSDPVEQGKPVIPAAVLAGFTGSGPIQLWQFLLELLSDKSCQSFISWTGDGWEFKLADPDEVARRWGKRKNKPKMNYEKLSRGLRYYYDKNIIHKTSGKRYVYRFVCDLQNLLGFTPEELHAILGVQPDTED
The procedure, abridged: as §1

Experiment [4] has as its target T4, SPDEF (Homo sapiens, UniProt O95238 1-335).
T4 sequence: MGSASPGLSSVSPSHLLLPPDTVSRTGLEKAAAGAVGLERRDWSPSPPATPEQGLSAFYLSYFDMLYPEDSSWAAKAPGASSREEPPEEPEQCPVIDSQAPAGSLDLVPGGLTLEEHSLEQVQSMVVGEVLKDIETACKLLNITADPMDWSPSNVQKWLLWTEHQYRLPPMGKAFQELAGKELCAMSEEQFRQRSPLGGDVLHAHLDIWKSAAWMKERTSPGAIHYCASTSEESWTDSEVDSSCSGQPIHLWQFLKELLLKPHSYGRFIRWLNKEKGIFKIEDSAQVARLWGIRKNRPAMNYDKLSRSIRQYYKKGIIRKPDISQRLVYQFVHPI
The procedure, abridged: as §1

Experiment [5] concerns the target T5, ETV7 (Homo sapiens, UniProt Q9Y603 1-341).
T5 sequence: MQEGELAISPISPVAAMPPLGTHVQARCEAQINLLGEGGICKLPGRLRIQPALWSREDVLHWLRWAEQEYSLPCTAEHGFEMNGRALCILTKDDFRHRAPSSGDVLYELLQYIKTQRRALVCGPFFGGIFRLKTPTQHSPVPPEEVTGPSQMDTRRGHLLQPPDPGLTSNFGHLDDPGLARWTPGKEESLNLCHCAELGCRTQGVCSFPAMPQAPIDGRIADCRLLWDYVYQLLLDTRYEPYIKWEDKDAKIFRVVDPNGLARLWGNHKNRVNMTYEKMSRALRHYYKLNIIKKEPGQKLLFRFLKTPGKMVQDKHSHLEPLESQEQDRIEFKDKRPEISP
The procedure, abridged:
as §1

In experiment [6] the target is T6, ELF5 (Homo sapiens, UniProt Q9UKW6-2 1-255).
T6 sequence: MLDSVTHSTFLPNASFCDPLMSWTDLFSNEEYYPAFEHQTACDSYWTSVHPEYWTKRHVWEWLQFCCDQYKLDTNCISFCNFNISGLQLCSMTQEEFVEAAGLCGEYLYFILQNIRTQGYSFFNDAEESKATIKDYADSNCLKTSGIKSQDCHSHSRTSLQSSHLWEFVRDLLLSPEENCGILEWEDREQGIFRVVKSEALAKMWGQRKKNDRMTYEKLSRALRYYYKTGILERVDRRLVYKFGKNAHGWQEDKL
The procedure, abridged: as §1

Experiment [7] deals with T7, ETV3 (Homo sapiens, UniProt P41162-2 1-143).
T7 sequence: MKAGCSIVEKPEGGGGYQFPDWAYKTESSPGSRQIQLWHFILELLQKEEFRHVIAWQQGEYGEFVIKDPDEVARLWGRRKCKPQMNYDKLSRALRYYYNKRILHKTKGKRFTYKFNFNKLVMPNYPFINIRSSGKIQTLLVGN
The procedure, abridged:
as §1

Experiment [8] concerns the target ETV6 (Homo sapiens, UniProt P41212 1-452). Put shortly: as §1

Sequence of ETV6 (P41212 whole entry): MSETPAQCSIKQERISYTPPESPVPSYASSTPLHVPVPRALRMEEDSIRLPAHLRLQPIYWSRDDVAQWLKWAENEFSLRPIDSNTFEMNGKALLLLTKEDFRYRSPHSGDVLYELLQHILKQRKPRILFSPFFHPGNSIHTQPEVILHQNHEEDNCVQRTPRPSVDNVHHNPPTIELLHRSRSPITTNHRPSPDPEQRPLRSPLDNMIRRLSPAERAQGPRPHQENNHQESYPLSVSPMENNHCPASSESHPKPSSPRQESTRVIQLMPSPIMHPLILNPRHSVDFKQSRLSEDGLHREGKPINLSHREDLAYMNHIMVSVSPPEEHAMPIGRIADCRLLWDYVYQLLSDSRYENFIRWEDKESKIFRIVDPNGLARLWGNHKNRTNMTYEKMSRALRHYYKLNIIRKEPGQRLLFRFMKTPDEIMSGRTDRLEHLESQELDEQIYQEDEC

In the case of CGCTGC, the binding signal in experiment [1] is 1.28 fold enrichment (6-mer frequency, TF over GST control); in experiment [2], 1.17 fold enrichment (6-mer frequency, TF over GST control); in experiment [3], 1.28 fold enrichment (6-mer frequency, TF over GST control); in experiment [4] it was 1.15 fold enrichment (6-mer frequency, TF over GST control); in experiment [5], 1.03 fold enrichment (6-mer frequency, TF over GST control); in experiment [6], 1.07 fold enrichment (6-mer frequency, TF over GST control). Also, the binding signal in experiment [7] was 1.13 fold enrichment (6-mer frequency, TF over GST control); in experiment [8], 1.18 fold enrichment (6-mer frequency, TF over GST control).
Take CCGTAC: the binding signal is 1.39 fold enrichment (6-mer frequency, TF over GST control) in experiment [1]; 1.25 fold enrichment (6-mer frequency, TF over GST control) in experiment [2]; 1.32 fold enrichment (6-mer frequency, TF over GST control) in experiment [3]; 1.41 fold enrichment (6-mer frequency, TF over GST control) in experiment [4]; 1.32 fold enrichment (6-mer frequency, TF over GST control) in experiment [5]; 1.46 fold enrichment (6-mer frequency, TF over GST control) in experiment [6]. Moreover, the binding signal in experiment [7] was 1.36 fold enrichment (6-mer frequency, TF over GST control); in experiment [8], 1.33 fold enrichment (6-mer frequency, TF over GST control).
TTACGT: the binding signal in experiment [1] was 1.11 fold enrichment (6-mer frequency, TF over GST control); in experiment [2] it was 1.18 fold enrichment (6-mer frequency, TF over GST control); in experiment [3] it was 1.21 fold enrichment (6-mer frequency, TF over GST control); in experiment [4] it was 1.13 fold enrichment (6-mer frequency, TF over GST control); in experiment [5], 1.14 fold enrichment (6-mer frequency, TF over GST control); in experiment [6] it was 1.12 fold enrichment (6-mer frequency, TF over GST control). The binding signal was 1.15 fold enrichment (6-mer frequency, TF over GST control) in experiment [7] and 1.09 fold enrichment (6-mer frequency, TF over GST control) in experiment [8].
Regarding ACATGT, the binding signal is 1.15 fold enrichment (6-mer frequency, TF over GST control) in experiment [1]; 1.19 fold enrichment (6-mer frequency, TF over GST control) in experiment [2]; 1.15 fold enrichment (6-mer frequency, TF over GST control) in experiment [3]; 1.19 fold enrichment (6-mer frequency, TF over GST control) in experiment [4]; 1.16 fold enrichment (6-mer frequency, TF over GST control) in experiment [5]; 1.12 fold enrichment (6-mer frequency, TF over GST control) in experiment [6]. The binding signal in experiment [7] was 1.16 fold enrichment (6-mer frequency, TF over GST control); in experiment [8] it was 1.14 fold enrichment (6-mer frequency, TF over GST control).
Consider AATCCG, for which the binding signal is 1.5 fold enrichment (6-mer frequency, TF over GST control) in experiment [1]; 1.6 fold enrichment (6-mer frequency, TF over GST control) in experiment [2]; 1.7 fold enrichment (6-mer frequency, TF over GST control) in experiment [3]; 2.04 fold enrichment (6-mer frequency, TF over GST control) in experiment [4]; 1.51 fold enrichment (6-mer frequency, TF over GST control) in experiment [5]; 1.74 fold enrichment (6-mer frequency, TF over GST control) in experiment [6]. Besides, the binding signal is 1.66 fold enrichment (6-mer frequency, TF over GST control) in experiment [7] and 1.49 fold enrichment (6-mer frequency, TF over GST control) in experiment [8].
TTCACC: the binding signal was 1.41 fold enrichment (6-mer frequency, TF over GST control) in experiment [1]; 1.32 fold enrichment (6-mer frequency, TF over GST control) in experiment [2]; 1.35 fold enrichment (6-mer frequency, TF over GST control) in experiment [3]; 1.32 fold enrichment (6-mer frequency, TF over GST control) in experiment [4]; 1.3 fold enrichment (6-mer frequency, TF over GST control) in experiment [5]; 1.32 fold enrichment (6-mer frequency, TF over GST control) in experiment [6]. Moreover, the binding signal is 1.48 fold enrichment (6-mer frequency, TF over GST control) in experiment [7] and 1.35 fold enrichment (6-mer frequency, TF over GST control) in experiment [8].
In the case of TTAAGT, the binding signal in experiment [1] was 1.12 fold enrichment (6-mer frequency, TF over GST control); in experiment [2], 1.15 fold enrichment (6-mer frequency, TF over GST control); in experiment [3], 1.16 fold enrichment (6-mer frequency, TF over GST control); in experiment [4], 1.31 fold enrichment (6-mer frequency, TF over GST control); in experiment [5], 1.19 fold enrichment (6-mer frequency, TF over GST control); in experiment [6] it was 1.12 fold enrichment (6-mer frequency, TF over GST control). The binding signal in experiment [7] was 1.12 fold enrichment (6-mer frequency, TF over GST control); in experiment [8], 1.19 fold enrichment (6-mer frequency, TF over GST control).
Consider TCGTTC, for which the binding signal in experiment [1] was 1.36 fold enrichment (6-mer frequency, TF over GST control); in experiment [2] it was 1.25 fold enrichment (6-mer frequency, TF over GST control); in experiment [3], 1.2 fold enrichment (6-mer frequency, TF over GST control); in experiment [4] it was 1.3 fold enrichment (6-mer frequency, TF over GST control); in experiment [5], 1.15 fold enrichment (6-mer frequency, TF over GST control); in experiment [6], 1.27 fold enrichment (6-mer frequency, TF over GST control). Besides, the binding signal is 1.26 fold enrichment (6-mer frequency, TF over GST control) in experiment [7] and 1.29 fold enrichment (6-mer frequency, TF over GST control) in experiment [8].
Turning to TCCTTA, the binding signal in experiment [1] is 1.43 fold enrichment (6-mer frequency, TF over GST control); in experiment [2] it was 1.7 fold enrichment (6-mer frequency, TF over GST control); in experiment [3] it was 1.6 fold enrichment (6-mer frequency, TF over GST control); in experiment [4], 1.75 fold enrichment (6-mer frequency, TF over GST control); in experiment [5], 1.59 fold enrichment (6-mer frequency, TF over GST control); in experiment [6] it was 2.6 fold enrichment (6-mer frequency, TF over GST control). The binding signal was 1.74 fold enrichment (6-mer frequency, TF over GST control) in experiment [7] and 1.63 fold enrichment (6-mer frequency, TF over GST control) in experiment [8].
